Results filed as inconclusive are left out. Calls of active or inactive are those of the source. Unless noted, calls follow the shape of the dose curve; as a rule, active = well fitted curve in the direction sought with a large enough effect in the repeat runs; inconclusive = weak or mixed curves; inactive = no such curve, though single readings can be large; an effect the other way counts as inactive or inconclusive.

The nature of experiment [1]: qHTS assay to identify small molecule that activate the aryl hydrocarbon receptor (AhR) signaling pathway - cell viability counter screen (AID 743086).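 Also: HepG2 liver cells carrying the AhR DRE luciferase reporter; series mostly up to about 70 µM; nearly all actives have a fitted effect of over 45% in size.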 In a few lines:
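Cytotoxicity counter screen: CellTiter-Fluor signal (30 min, 37 C) in 4000 HepG2 cells/well carrying the DRE-luciferase reporter, following 24 h compound exposure at 37 C.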
(In general: In qHTS, concentration-response curves come from the screen itself.)

The target in experiment [2] is Peroxisome proliferator-activated receptor gamma (Homo sapiens) (UniProt P37231). The experiment can be described thus: qHTS assay to identify small molecule agonists of the peroxisome proliferator-activated receptor gamma (PPARg) signaling pathway (AID 743094; active = well fitted activation curve with a large enough effect in the signal ratio in the repeat runs, not every such curve was filed as active; the % refers to the signal ratio). The method, boiled down:
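Fluorescence-based beta-lactamase readout in HEK293H PPARg UAS-bla cells after 17 h compound exposure (37C) and 1 h B/G FRET substrate incubation at room temperature.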

Experiment [3] shares this target. Nature of the experiment: qHTS assay to identify small molecule antagonists of the peroxisome proliferator-activated receptor gamma (PPARg) signaling pathway (AID 743191; calls by dose curve; also: series mostly up to about 63 µM; nearly all actives have a fitted effect of over 30% in size). The method, boiled down: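 Beta-lactamase reporter under UAS control in HEK293H PPARg-bla cells; compound treatment 17 h at 37C. Read-out: fluorescence intensity after 1 h room-temperature incubation with LiveBLAzer B/G FRET substrate.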

Experiment [4] is described as follows: qHTS assay to identify small molecule antagonists of the peroxisome proliferator-activated receptor gamma (PPARg) signaling pathway - cell viability counter screen (AID 743194). Also: nearly all actives have a fitted effect of over 55% in size. As to conditions: Potency: co-treated with 50 nM rosiglitazone unless noted. The method, boiled down:
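Viability was measured as CellTiter-Glo luminescence in GeneBLAzer PPARg UAS-bla HEK293H cells. These cells had been exposed 17 h at 37 C to compounds together with rosiglitazone at 50 nM final, with the beta-lactamase readout taken in the same wells.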

The nature of experiment [5]: qHTS assay for small molecule agonists of the antioxidant response element (ARE) signaling pathway - cell viability counter screen (AID 743203; calls by dose curve; also: nearly all actives have a fitted effect of over 55% in size). The method, boiled down:
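Parallel cytotoxicity read-out for the ARE-bla screen: HepG2 reporter cells, 16 hrs with compounds, then CellTiter-Glo luminescence.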

A short description of experiment [6]: qHTS assay for small molecule activators of the heat shock response signaling pathway (AID 743210; active = well fitted activation curve with a large enough effect in the signal ratio in the repeat runs, with a control signal flat, not every such curve was filed as active; the % refers to the signal ratio;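 also: HeLa cells with beta-lactamase reporter driven by heat shock elements; series mostly up to about 63 µM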). The method, boiled down:
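Fluorescence from a cleaved B/G FRET substrate (2.5 h, room temp) reports HSE-driven beta-lactamase in HeLa cells treated 5 h at 37 C with DMSO-dissolved compounds.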

The nature of experiment [7]: qHTS assay to identify small molecule agonists of the peroxisome proliferator-activated receptor delta (PPARd) signaling pathway - cell viability counter screen (AID 743211). Also: nearly all actives have a fitted effect of over 55% in size. The method, boiled down: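 In the same wells used for beta-lactamase reporter measurement, cytotoxicity is scored by CellTiter-Glo. HEK293H PPARd-bla cells receive compound for 17 h at 37C following a 5 h settling period.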

The nature of experiment [8]: qHTS assay to identify small molecule antagonists of the peroxisome proliferator-activated receptor delta (PPARd) signaling pathway - cell viability counter screen (AID 743213). Also: nearly all actives have a fitted effect of over 50% in size. In a few lines:
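PPARd-bla HEK293H cells (3000/well) got compound plus 300 nM L165041 agonist for 17 h at 37 C. Viability in the same wells came from CellTiter-Glo luminescence after 30 min at room temperature.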

Experiment [9] can be described thus: qHTS assay to identify small molecule agonists of the farnesoid-X-receptor (FXR) signaling pathway - cell viability counter screen (AID 743218). Also: nearly all actives have a fitted effect of over 45% in size. In a few lines:
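Same-well cytotoxicity check on FXR-UAS-bla HEK 293T cells: 5 h attachment, 16 h compound at 37 C, CellTiter-Glo luminescence read at room temperature after 30 min.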

Experiment [10] can be described thus: qHTS assay to identify small molecule antagonists of the farnesoid-X-receptor (FXR) signaling pathway - cell viability counter screen (AID 743221; active = well fitted cell-killing curve with a large enough effect in the repeat runs, not every such curve was filed as active; also: nearly all actives have a fitted effect of over 50% in size). In a few lines:
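Here viability was scored by luminescence after CellTiter-Glo addition to wells already read for beta-lactamase. Prior treatment: compound plus CDCA (50 uM final), 16 h, 37 C, HEK 293T FXR-bla cells.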

Experiment [11] deals with Vitamin D3 receptor (Homo sapiens) (UniProt P11473). Nature of the experiment: qHTS assay to identify small molecule antagonists of the vitamin D receptor (VDR) signaling pathway (AID 743223; active = well fitted inhibition curve with a large enough effect in the signal ratio in the repeat runs, not every such curve was filed as active; the % refers to the signal ratio). The method, boiled down:
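Inhibition of agonist-driven VDR signalling is scored in VDR-bla cells: 3 nM final 1alpha,25-dihydroxyvitamin D3 plus compound, 16 h at 37C, then beta-lactamase detection by FRET substrate fluorescence after 2 h.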

Experiment [12] can be described thus: qHTS assay to identify small molecule agonists of the vitamin D receptor (VDR) signaling pathway - cell viability counter screen (AID 743224). Also: series mostly up to about 63 µM; nearly all actives have a fitted effect of over 50% in size. The method, boiled down: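 Counter screen for cytotoxicity: VDR-bla cells at 2,000 cells/well, 16 h compound exposure, then CellTiter-Glo luminescence after the beta-lactamase measurement.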
Experiment [13] is described as follows: qHTS assay to identify small molecule agonists of the NFkB signaling pathway - cell viability counter screen (AID 1159515; calls by dose curve; also: series mostly up to about 61 µM; nearly all actives have a fitted effect of over 55% in size). In a few lines: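 Counter screen run alongside the NFkB-bla agonist assay: ME-180 reporter cells exposed to compounds for 5 hr, then lysed with CellTiter-Glo in the same wells. Luminescence, read after 30 min, reflects viable cells.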

A short description of experiment [14]: qHTS assay for small molecule agonists of the antioxidant response element (ARE) signaling pathway (AID 743202; active = well fitted activation curve with a large enough effect in the signal ratio in the repeat runs, not every such curve was filed as active; the % refers to the signal ratio; also: potency is read from the fitted curve at half-maximal effect). In a few lines:
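Beta-lactamase reporter activity, read as fluorescence intensity, reflects ARE/Nrf2 pathway induction in HepG2 cells after 16 h compound exposure at 37 C; substrate loading was 2 h at room temperature.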

The target in experiment [15] is Peroxisome proliferator-activated receptor delta (Homo sapiens) (UniProt Q03181). The experiment can be described thus: qHTS assay to identify small molecule agonists of the peroxisome proliferator-activated receptor delta (PPARd) signaling pathway (AID 743212; calls by dose curve;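 also: HEK293H cells with PPARd UAS beta-lactamase reporter GeneBLAzer system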). In a few lines:
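Steps: seed PPARd-bla HEK293H cells; incubate 5 h, 37 C, 5% CO2; add compounds in DMSO; incubate, 37 C; add LiveBLAzer B/G FRET substrate; hold 2 h at room temperature; measure fluorescence.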

Experiment [16] has the same target. Nature of the experiment: qHTS assay to identify small molecule antagonists of the peroxisome proliferator-activated receptor delta (PPARd) signaling pathway (AID 743215; active = well fitted inhibition curve with a large enough effect in the signal ratio in the repeat runs, not every such curve was filed as active; the % refers to the signal ratio;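 also: cells stimulated with agonist L165041 at 300 nM final during compound exposure; series mostly up to about 62 µM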). The method, boiled down:
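Screen format: qHTS, antagonist mode. HEK293H PPARd-bla cells received compound and 300 nM L165041 (final), 17 h, 37 C. Beta-lactamase detected via FRET substrate fluorescence, 2 h, room temperature.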

A short description of experiment [17]: qHTS assay to identify small molecule antagonists of the vitamin D receptor (VDR) signaling pathway - cell viability counter screen (AID 743225). Also: nearly all actives have a fitted effect of over 50% in size. In a few lines:
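Compounds were pinned onto VDR-bla HEK 293T cells together with 1-alpha,25-dihydroxyvitamin D3 at 3 nM final. After 16 h at 37C and 5% CO2 plus the reporter readout, cell viability was measured by CellTiter-Glo luminescence (30 min, room temperature).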

In experiment [18] the target is Bile acid receptor (Homo sapiens) (UniProt Q96RI1). Nature of the experiment: qHTS assay to identify small molecule antagonists of the farnesoid-X-receptor (FXR) signaling pathway (AID 743217; active = well fitted inhibition curve with a large enough effect in the signal ratio in the repeat runs, not every such curve was filed as active; the % refers to the signal ratio). In a few lines: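 Quantitative HTS, beta-lactamase reporter format: FXR-UAS-bla HEK 293T cells co-treated 16 h at 37 °C with compounds and 50 uM final chenodeoxycholic acid, then read by B/G FRET fluorescence.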

For experiment [19] the target is unchanged. The experiment can be described thus: qHTS assay to identify small molecule agonists of the farnesoid-X-receptor (FXR) signaling pathway (AID 743220; active = well fitted activation curve with a large enough effect in the signal ratio in the repeat runs, not every such curve was filed as active; the % refers to the signal ratio). In a few lines: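 FXR-UAS-bla HEK 293T cells carrying a UAS-driven beta-lactamase reporter were plated for 5 h at 37C/5% CO2, then exposed to DMSO-dissolved Tox21 10K compounds for 16 h at 37C. A LiveBLAzer B/G FRET substrate was loaded for 2 h at room temperature before fluorescence reading.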

Experiment [20] is described as follows: qHTS assay for small molecule activators of the heat shock response signaling pathway - cell viability counter screen (AID 743209). Also: nearly all actives have a fitted effect of over 50% in size. The method, boiled down: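 To flag cytotoxic compounds, HSE-bla HeLa cells plated at 1500 cells/well were dosed for 5 h at 37 C, followed by the reporter FRET read and then CellTiter-Glo, with luminescence recorded 30 min after reagent addition.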

Sequence of Vitamin D3 receptor (Homo sapiens) (P11473 whole entry, looked up): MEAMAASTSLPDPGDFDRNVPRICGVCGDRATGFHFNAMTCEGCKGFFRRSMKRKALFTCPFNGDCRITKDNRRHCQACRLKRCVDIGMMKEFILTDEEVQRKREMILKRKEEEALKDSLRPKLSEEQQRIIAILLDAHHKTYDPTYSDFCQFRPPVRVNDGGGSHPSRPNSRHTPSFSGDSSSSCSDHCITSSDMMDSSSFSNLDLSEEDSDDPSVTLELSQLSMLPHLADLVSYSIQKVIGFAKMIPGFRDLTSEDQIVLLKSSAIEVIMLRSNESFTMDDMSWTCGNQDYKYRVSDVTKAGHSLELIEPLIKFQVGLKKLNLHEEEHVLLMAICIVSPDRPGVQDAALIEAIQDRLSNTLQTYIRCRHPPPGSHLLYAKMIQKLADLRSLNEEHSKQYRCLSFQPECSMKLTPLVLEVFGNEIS
Sequence of Bile acid receptor (Homo sapiens) (Q96RI1 whole entry, looked up): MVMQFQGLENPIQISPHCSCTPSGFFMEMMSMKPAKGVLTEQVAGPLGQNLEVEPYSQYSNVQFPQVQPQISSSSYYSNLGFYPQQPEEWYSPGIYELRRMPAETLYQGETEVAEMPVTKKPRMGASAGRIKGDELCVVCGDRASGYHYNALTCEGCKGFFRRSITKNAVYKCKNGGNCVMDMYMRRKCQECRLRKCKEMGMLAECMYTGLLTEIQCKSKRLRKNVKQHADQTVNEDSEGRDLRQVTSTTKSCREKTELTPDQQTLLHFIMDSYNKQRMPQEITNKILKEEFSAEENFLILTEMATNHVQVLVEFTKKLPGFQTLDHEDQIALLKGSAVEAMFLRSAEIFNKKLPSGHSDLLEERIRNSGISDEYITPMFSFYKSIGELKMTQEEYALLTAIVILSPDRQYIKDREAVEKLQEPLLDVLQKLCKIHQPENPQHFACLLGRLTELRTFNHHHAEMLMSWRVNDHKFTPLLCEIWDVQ
Sequence of Peroxisome proliferator-activated receptor delta (Homo sapiens) (Q03181 whole entry, looked up): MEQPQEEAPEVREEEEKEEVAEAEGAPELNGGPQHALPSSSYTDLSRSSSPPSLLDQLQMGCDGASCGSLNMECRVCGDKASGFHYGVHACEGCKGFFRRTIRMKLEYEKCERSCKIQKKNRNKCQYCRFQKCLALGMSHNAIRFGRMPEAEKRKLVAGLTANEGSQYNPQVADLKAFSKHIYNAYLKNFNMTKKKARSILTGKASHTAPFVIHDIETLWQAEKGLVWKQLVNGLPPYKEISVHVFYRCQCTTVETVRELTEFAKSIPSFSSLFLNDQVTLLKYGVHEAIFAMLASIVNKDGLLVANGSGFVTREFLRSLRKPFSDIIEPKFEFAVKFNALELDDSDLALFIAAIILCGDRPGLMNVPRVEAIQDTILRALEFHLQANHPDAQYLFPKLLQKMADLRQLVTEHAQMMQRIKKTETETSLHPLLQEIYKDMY
Sequence of Peroxisome proliferator-activated receptor gamma (Homo sapiens) (P37231 whole entry, looked up): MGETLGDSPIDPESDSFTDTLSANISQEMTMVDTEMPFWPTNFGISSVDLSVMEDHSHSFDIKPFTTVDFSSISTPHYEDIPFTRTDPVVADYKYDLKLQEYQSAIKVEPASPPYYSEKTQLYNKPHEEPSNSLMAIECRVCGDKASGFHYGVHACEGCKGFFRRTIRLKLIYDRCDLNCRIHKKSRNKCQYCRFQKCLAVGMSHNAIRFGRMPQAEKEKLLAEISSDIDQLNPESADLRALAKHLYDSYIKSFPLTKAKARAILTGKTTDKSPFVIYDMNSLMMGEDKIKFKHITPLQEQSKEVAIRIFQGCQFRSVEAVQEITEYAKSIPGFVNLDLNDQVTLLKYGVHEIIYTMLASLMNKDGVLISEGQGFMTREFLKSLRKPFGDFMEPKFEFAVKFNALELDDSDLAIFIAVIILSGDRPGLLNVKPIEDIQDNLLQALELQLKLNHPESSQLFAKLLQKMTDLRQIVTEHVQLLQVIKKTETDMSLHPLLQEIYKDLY

On to `CCn1cc[n+](C)c1C`, for which the Potency result in experiment [1], in experiment [3], in experiment [4], in [5], in [7] and in experiment [8] was “inactive” in each case. For the same molecule, the Potency entry in [9], in [10], in [11], in [12] and in [13] was “inactive” each time. For the same molecule, the call in experiment [2] and in experiment [6] was inactive.
As to `CC(Cl)(Cl)C(=O)O`, the Potency entry in experiment [1], in experiment [3], in experiment [4], in experiment [14], in experiment [5] and in experiment [7] was “inactive” each time. For the same molecule, the Potency entry in [8], in [9], in experiment [10], in experiment [11], in [12] and in [13] was “inactive” in each case. Also, the call in experiment [2], in experiment [6], in [15] and in experiment [16] was inactive.
For `Oc1ccccc1-c1ccccc1`, the Potency entry in [1], in experiment [3], in [4], in [5], in experiment [7] and in experiment [8] was “inactive” throughout. Also, the Potency entry in [9], in experiment [10], in [11], in [12] and in experiment [13] was “inactive” in each case. Further, the call in experiment [2], in [15] and in experiment [16] was inactive. The Potency in experiment [14] is 55.8 µM (active).
As to `O=C(O)CCl`, the Potency result in experiment [1], in experiment [3], in experiment [4], in [14], in experiment [5] and in experiment [7] was “inactive” throughout. Besides, the Potency result in experiment [8], in [9], in experiment [10], in [11], in [12] and in experiment [13] was “inactive” throughout. Moreover, the call in experiment [2] and in experiment [6] was inactive.
For `O=C(O)CC(O)(CC(=O)O)C(=O)O`, the Potency result in experiment [1], in experiment [3], in experiment [4], in experiment [14], in experiment [5] and in [7] was “inactive” in each case. In addition, the Potency entry in experiment [8], in experiment [9], in experiment [10], in experiment [11], in [12] and in experiment [17] was “inactive” each time. For the same molecule, in experiment [13], the Potency entry was “inactive”. Besides, the outcome in experiment [2], in [6], in experiment [15] and in [16] was inactive.
Take `COCC(=O)N(c1c(C)cccc1C)C(C)C(=O)OC` (stereo not drawn): the Potency entry in [1], in experiment [3], in experiment [4], in [14], in experiment [5] and in experiment [7] was “inactive” throughout. In addition, the Potency entry in [8], in experiment [18], in [9], in experiment [10], in experiment [11] and in experiment [12] was “inactive” each time. Besides, the Potency result in experiment [17] and in [13] was “inactive” each time. Moreover, the call in experiment [2], in experiment [6], in experiment [15], in [16] and in experiment [19] was inactive.
Consider `O=c1nc(O)n(Cl)c(=O)n1Cl`, for which the Potency entry in [1], in experiment [3], in [4], in experiment [14], in experiment [5] and in experiment [20] was “inactive” each time. Besides, the Potency entry in experiment [7], in experiment [8], in experiment [9], in [10], in experiment [12] and in [13] was “inactive” throughout. Moreover, in experiment [2], the molecule was classed as inactive.
Consider `CCNc1nc(Cl)nc(NCC)n1`, for which the Potency entry in experiment [1], in experiment [3], in [4], in experiment [14], in [5] and in experiment [7] was “inactive” throughout. The Potency entry in [8], in experiment [18], in experiment [9], in [10], in [11] and in [12] was “inactive” throughout. In addition, in [13], the Potency result was “inactive”. Also, the call in experiment [2], in [6] and in [19] was inactive.

Values taken from PubChem BioAssay (Tox21).
